The target of the first test is Streptavidin (Streptomyces avidinii) (UniProt P22629). In words: streptavidin binders on small-molecule microarray, primary screen, artefact control for SMM compound annotation, biophysical, 635/667 nm fluorescence (AID 1147).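 Note: signal reflects streptavidin binding to arrayed compounds as a control protein.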 Conditions: streptavidin binding, higher = more signal.
Sequence of Streptavidin (Streptomyces avidinii) (P22629 whole entry, looked up): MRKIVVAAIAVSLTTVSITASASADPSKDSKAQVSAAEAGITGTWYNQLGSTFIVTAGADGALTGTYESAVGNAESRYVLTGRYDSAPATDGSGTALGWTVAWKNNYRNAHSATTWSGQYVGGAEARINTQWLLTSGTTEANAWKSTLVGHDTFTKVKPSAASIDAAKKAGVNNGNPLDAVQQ
Turning to `COc1ccc([Si](C)(C)[C@@H]2[C@@H](CCn3cc([C@H](O)c4ccccc4)nn3)O[C@]3(C(=O)N(Cc4ccc(N5C(=O)c6cccc7cccc5c67)cc4)c4ccccc43)[C@H]2C)cc1`, the composite z-score was -0.378. `CCOC(=O)C1=CC[C@@H](c2ccccc2)N(S(=O)(=O)c2ccc(C)cc2)[C@H]1C(=O)OCC` returned a composite z-score of 0.491. `CCCCCN1CC=CC23O[C@@H]4/C=C\CCCOC(=O)C4[C@H]2C(=O)N(CCCCCCO)[C@@H]3C1=O` (some centres undefined) registered a composite z-score of -1.21. Still for that read-out and setting: under `COCCOC(=O)N1C(=O)[C@@]2(c3ccccc31)[C@H](C(=O)NC[C@H](O)c1ccccc1)[C@H]1C(=O)O[C@H](c3ccccc3)[C@H](c3ccccc3)N1[C@@H]2c1ccc(OCCO)cc1` stands 0.168; under `CC(=O)Nc1cc(Br)ccc1C(=O)O`, 0.254; under `CN(C)C(=O)[C@@]1(CCC(=O)OC(C)(C)C)N=C(c2ccc(OCCCO)cc2)O[C@H]1c1ccccc1`, 0.0732. As to `C=CCOC(=O)[C@@H]1[C@H]2C(=O)O[C@H](c3ccccc3)[C@H](c3ccccc3)N2[C@H](c2ccc(OCCOC(=O)[C@@H]3C[C@@H]4C(=O)N[C@@H](Cc5ccccc5)C(=O)N4[C@@H]3c3cccc(OCCO)c3)cc2)[C@@]12C(=O)Nc1ccc(I)cc12`, the composite z-score is -0.184. Turning to `COc1cc2c(cc1O)C(C)N(Cc1cccc(OC(F)(F)F)c1)CC2` (centres undefined), the composite z-score stood at 0.395. With `CC(C)CNC(=O)[C@@]1(c2ccc([N+](=O)[O-])cc2)CC(=O)N(CC23CC4CC(CC(C4)C2)C3)[C@@H]1c1ccc(CO)cc1`, the composite z-score is -0.256. As to `COc1ccc([Si](C)(C)[C@@H]2[C@@H](CC(=O)N(CCO)Cc3ccccc3)O[C@]3(C(=O)N(C)c4ccccc43)[C@H]2C)cc1`, the composite z-score is 0.92. In the case of `CC(C)N1C(=O)C[C@@](C(=O)NCc2ccccc2)(c2ccc([N+](=O)[O-])cc2)[C@H]1c1ccc(CO)cc1`, the composite z-score is -0.939. Compound `O=C1C2C=CC(C(O)c3ccc(B(O)O)cc3)N(Nc3ccccc3)C2C(=O)N1c1ccccc1` (centres undefined) yielded a composite z-score of 0.471. Compound `O=C(CCN1CCOCC1)c1cccc(O)c1` registered a composite z-score of 0.802. In turn, `C=CC[C@]1(C(=O)N2CCOCC2)N=C(c2ccc(OCCCO)cc2)O[C@H]1c1ccccc1` yielded a composite z-score of 0.954. In turn, `C=CC(=C)C1=CCO[C@@H]1[C@H]1CCCN1S(=O)(=O)c1ccccc1[N+](=O)[O-]` displayed a composite z-score of 0.909. `COc1ccc(C#Cc2ccc3c(c2)[C@]2(C(=O)N3)[C@H](c3ccc(O)cc3)N3[C@H](c4ccccc4)[C@H](c4ccccc4)OC(=O)[C@H]3[C@@H]2C(=O)NC[C@H](O)c2ccccc2)cc1` returned a composite z-score of 0.153. The compound `CN1C=C(C(=O)OCCS(C)(=O)=O)C(C(=O)OCCS(C)(=O)=O)=CC(CCCO)=CC1C1CC1` (centres undefined) had a composite z-score of 0.207. Compound `C=CC[C@@]1(C(=O)NCC(O)CO)N=C(c2ccc(OCCCO)cc2)O[C@@H]1c1ccccc1N=[N+]=[N-]` (some centres undefined) came in with a composite z-score of 1.02.

Tested on in a further test: not listed separately
In words: small-molecule binders of probe aInhba, primary screen, biochemical, small-molecule microarray, 635/667 nm fluorescence (AID 1148).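 Note: score merges 667nm spot fluorescence with signal-to-noise for antibody binding to printed compounds.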 Conditions: higher = more signal.
As to `C=CCC(OC(C)=O)[C@@H]1[C@@H](N(Cc2cc3ccccc3o2)C(=O)c2ccc(C)cc2)c2cc(OCCCO)ccc2N1C(=O)c1ccc2ccccc2c1` (some centres undefined), the composite z-score is -0.0963. Compound `COc1c(C)cc(-c2cc3c(c(-c4ccc(Oc5ccccc5)cc4)n2)[Si](C(C)C)(C(C)C)OC3)cc1C` yielded a composite z-score of 0.127.

In turn, `COc1ccc([Si](C)(C)[C@@H]2[C@@H](CC(=O)N3CCC[C@H]3CO)O[C@]3(C(=O)N(C)c4c(Br)cc(C)cc43)[C@H]2C)cc1` displayed a composite z-score of -0.103. For the compound `CCC(CC)C(O)C1C=CC2C(=O)N(c3ccccc3)C(=O)C2N1Nc1ccc(C#N)cc1` (centres undefined), the composite z-score was found to be 0.75. As to `C=CCC(OC(C)=O)[C@@H]1[C@@H](N(Cc2ccc(-c3ccccc3)cc2)C(=O)Cc2ccc(F)cc2)c2cc(OCCCO)ccc2N1C(=O)c1ccc2ccccc2n1` (some centres undefined), the composite z-score turned out to be 0.151. The compound `C=C[C@@H](COC(C)=O)N(Cc1ccccc1[N+](=O)[O-])S(=O)(=O)c1ccc(Br)cc1` gave a composite z-score of -0.104. Still for that read-out and setting: in the case of `COCCOC(=O)N1C(=O)[C@@]2(c3cc(C#CC4=CCCCC4)ccc31)[C@H](C(=O)NC[C@H](O)c1ccccc1)[C@H]1C(=O)O[C@H](c3ccccc3)[C@H](c3ccccc3)N1[C@@H]2c1ccc(O)cc1` it was 0.221. Consider `[N-]=[N+]=Nc1ccccc1[C@@H]1OC(c2ccc(OCCCO)cc2)=N[C@]1(CCS(=O)(=O)c1ccccc1)C(=O)N1CCOCC1`, for which the composite z-score was 0.165. Consider `Cc1ccc(S[C@]2(C(=O)NCC(C)C)CC(=O)N(Cc3ccccc3Cl)[C@@H]2c2ccc(CO)cc2)cc1`, for which the composite z-score is -0.331.

In turn, `CC(C)C(=C=CC[C@@H](O)c1ccccc1OCCO)C[C@@H](O)c1ccccn1` registered a composite z-score of 0.0275.

On to `O=C1O[C@H](c2ccccc2)[C@H](c2ccccc2)N2[C@H]1[C@@H](C(=O)NC[C@H](O)c1ccccc1)[C@]1(C(=O)Nc3ccc(C#CCCO)cc31)[C@H]2c1ccc(O)cc1`, for which the composite z-score was found to be 0.295. Same read-out and setting: in the case of `COCCOC(=O)N1C(=O)[C@@]2(c3cc(C#CCNC(N)=O)ccc31)[C@H](c1ccccc1OCCO)N1[C@H](c3ccccc3)[C@H](c3ccccc3)OC(=O)[C@H]1[C@@H]2C(N)=O` it was 0.0422.

The compound `O=C1C2C=CC(C(O)c3cccs3)N(Nc3ccccc3F)C2C(=O)N1c1ccccc1` (centres undefined) showed a composite z-score of -0.159. In turn, `COCCOC(=O)N1C(=O)[C@@]2(c3cc(C#Cc4ccc(OC)cc4)ccc31)[C@H](C(=O)N1CCN(c3ncccn3)CC1)[C@H]1C(=O)O[C@H](c3ccccc3)[C@H](c3ccccc3)N1[C@@H]2c1ccc(O)cc1` displayed a composite z-score of -0.0762. Same read-out and setting: under `COC(=O)c1ccc(C23CC2(C(NP(=O)(c2ccccc2)c2ccccc2)c2ccccc2)C3)cc1` (centres undefined) stands 0.178. Regarding `CS(=O)(=O)CCOC(=O)C1=CC(CCCO)=CC(c2cccs2)N(Cc2cc3c(cc2Br)OCO3)C=C1C(=O)OCCS(C)(=O)=O` (centres undefined), the composite z-score was 0.086. As to `CC(C)c1ccc(NN2C(C(O)c3ccc(N(C)C)cc3)C=CC3C(=O)N(c4ccccc4)C(=O)C32)cc1` (centres undefined), the composite z-score worked out at 0.268. `COCCOC(=O)N1C(=O)[C@@]2(c3cc(C#CCC(C(=O)OC)C(=O)OC)ccc31)[C@H](c1ccc(O)cc1)N1[C@H](c3ccccc3)[C@H](c3ccccc3)OC(=O)[C@H]1[C@@H]2C(N)=O` registered a composite z-score of 0.215. For the compound `COc1ccc([Si](C)(C)[C@@H]2[C@@H](CCn3cc([C@H](O)c4ccccc4)nn3)O[C@]3(C(=O)N(Cc4ccc(N5C(=O)c6cccc7cccc5c67)cc4)c4ccccc43)[C@H]2C)cc1`, the composite z-score was -0.0762. In the case of `CCOC(=O)C1=CC[C@@H](c2ccccc2)N(S(=O)(=O)c2ccc(C)cc2)[C@H]1C(=O)OCC`, the composite z-score is 0.421. Regarding `CCCCCN1CC=CC23O[C@@H]4/C=C\CCCOC(=O)C4[C@H]2C(=O)N(CCCCCCO)[C@@H]3C1=O` (some centres undefined), the composite z-score is -0.128. With `COCCOC(=O)N1C(=O)[C@@]2(c3ccccc31)[C@H](C(=O)NC[C@H](O)c1ccccc1)[C@H]1C(=O)O[C@H](c3ccccc3)[C@H](c3ccccc3)N1[C@@H]2c1ccc(OCCO)cc1`, the composite z-score amounted to 0.0588. On the same count and under the same terms, in the case of `CC(=O)Nc1cc(Br)ccc1C(=O)O` it was 0.0658. `CN(C)C(=O)[C@@]1(CCC(=O)OC(C)(C)C)N=C(c2ccc(OCCCO)cc2)O[C@H]1c1ccccc1` came in with a composite z-score of 0.776.

`C=CCOC(=O)[C@@H]1[C@H]2C(=O)O[C@H](c3ccccc3)[C@H](c3ccccc3)N2[C@H](c2ccc(OCCOC(=O)[C@@H]3C[C@@H]4C(=O)N[C@@H](Cc5ccccc5)C(=O)N4[C@@H]3c3cccc(OCCO)c3)cc2)[C@@]12C(=O)Nc1ccc(I)cc12` registered a composite z-score of 0.35. On the same count and under the same terms, in the case of `COc1cc2c(cc1O)C(C)N(Cc1cccc(OC(F)(F)F)c1)CC2` (centres undefined) it was 0.0528; in that of `CC(C)CNC(=O)[C@@]1(c2ccc([N+](=O)[O-])cc2)CC(=O)N(CC23CC4CC(CC(C4)C2)C3)[C@@H]1c1ccc(CO)cc1`, -0.0442; in that of `COc1ccc([Si](C)(C)[C@@H]2[C@@H](CC(=O)N(CCO)Cc3ccccc3)O[C@]3(C(=O)N(C)c4ccccc43)[C@H]2C)cc1`, 0.218.

For the compound `CC(C)N1C(=O)C[C@@](C(=O)NCc2ccccc2)(c2ccc([N+](=O)[O-])cc2)[C@H]1c1ccc(CO)cc1`, the composite z-score is 0.0275. `O=C1C2C=CC(C(O)c3ccc(B(O)O)cc3)N(Nc3ccccc3)C2C(=O)N1c1ccccc1` (centres undefined): the composite z-score is -0.0797. Consider `O=C(CCN1CCOCC1)c1cccc(O)c1`, for which the composite z-score was -0.0962. `C=CC[C@]1(C(=O)N2CCOCC2)N=C(c2ccc(OCCCO)cc2)O[C@H]1c1ccccc1`: the composite z-score was found to be 0.0561.

With `C=CC(=C)C1=CCO[C@@H]1[C@H]1CCCN1S(=O)(=O)c1ccccc1[N+](=O)[O-]`, the composite z-score is -0.0221. Compound `COc1ccc(C#Cc2ccc3c(c2)[C@]2(C(=O)N3)[C@H](c3ccc(O)cc3)N3[C@H](c4ccccc4)[C@H](c4ccccc4)OC(=O)[C@H]3[C@@H]2C(=O)NC[C@H](O)c2ccccc2)cc1` showed a composite z-score of -0.0606. Compound `CN1C=C(C(=O)OCCS(C)(=O)=O)C(C(=O)OCCS(C)(=O)=O)=CC(CCCO)=CC1C1CC1` (centres undefined) registered a composite z-score of -0.128. Take `C=CC[C@@]1(C(=O)NCC(O)CO)N=C(c2ccc(OCCCO)cc2)O[C@@H]1c1ccccc1N=[N+]=[N-]` (some centres undefined): the composite z-score amounted to 0.246.
